{"source": "PubChem BioAssay (NCI)", "note": "This is part of a sample that, as a whole, favours compounds with a hit. Of some 83,000 tested, about 20% had one in any assay.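 Negative percent growth values reflect cell death: -40 means 40% of the cells present at the start died, and -100 means all died.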 Active and inactive are the calls of the source. Rule for the calls: active = growth percent below 10; inactive = the rest."}
{"tested_on": "HL-60(TB) leukemia", "test": "NCI-60 one-dose screen, 48 h (100 = growth as untreated, 0 = no growth, -100 = all killed)", "conditions": "10 µM unless noted"}
{"smiles": "Cc1cccc(-c2cc(O)c(C(=O)N3CCOCC3)s2)c1", "growth": "24.5% (inactive)"}
{"smiles": "C#CCOc1ccc(C2=NN(C)C3N=C(Cl)c4ncn(C)c4N23)cc1OCC#C", "note": "(stereo not given)", "growth": "98.6% (inactive)"}
{"smiles": "O=C(N/N=C/c1ccc(Cl)cc1)c1ccc(Cc2n[nH]c(=O)c3cccnc23)cc1", "growth": "100% (inactive)"}
{"smiles": "CS(=O)(=O)Nc1cc(-c2ccc3ncnc(Nc4ccc5c(cnn5Cc5ccccc5F)c4)c3c2)cnc1Cl", "growth": "22.7% (inactive)"}
{"smiles": "Cc1ccc(C(=O)C(Br)C(Br)c2ccccc2)cc1", "note": "(stereo not given)", "growth": "45.1% (inactive)"}
{"smiles": "O=c1oc2ccc(Br)cc2c(=O)n1-c1ccc(Cl)cc1F", "growth": "-32.8% (active)"}
{"smiles": "Nc1ccc2c(c1Br)Cc1ccccc1-2", "growth": "56.3% (inactive)"}
{"smiles": "COc1ccc(OC)c2c1CCC1(C2)NC(=O)NC1=O", "note": "(stereo not given)", "growth": "111% (inactive)"}
{"smiles": "Cl/C(=N\\Nc1ccccc1)c1ccccc1", "growth": "101% (inactive)"}
{"smiles": "Oc1ccc(Nc2ccc3ccccc3c2)cc1", "growth": "54.9% (inactive)"}
{"smiles": "COc1cc(C2=NN(C(C)=O)C(c3ccc(OC(C)=O)cc3OC(C)=O)O2)c(OC(C)=O)c2ccccc12", "note": "(stereo not given)", "growth": "-17.9% (active)"}
{"smiles": "COc1cc(/C=C2\\CCC/C(=C\\c3cc(CN4CCCC4)c(O)c(OC)c3)C2=O)cc(CN2CCCC2)c1O", "growth": "5.18% (active)"}
{"smiles": "COc1ccc(CN2c3ccccc3Sc3ccccc32)c(C(F)(F)F)c1", "growth": "23.7% (inactive)"}
{"smiles": "COc1ccc(CN2CCc3c(Cl)nc(N)nc3C2=O)c(OC)c1", "growth": "12.3% [100 µM] (inactive)"}
{"smiles": "NC(=O)c1ccc[n+](Cc2ccc(Cl)cc2Cl)c1", "growth": "73.1% (inactive)"}
{"smiles": "CNCCOc1nc2c3cnccc3cc(-c3cc(OC)c(OC)c(OC)c3)c2c2ccncc12", "growth": "-25.8% (active)"}
{"smiles": "CC1=NC(=S)NC(c2ccccc2)/C1=C1/CC(c2ccccc2O)NN1", "note": "(stereo not given)", "growth": "97.2% (inactive)"}
{"smiles": "CCOC(=O)Nc1cc2c(c(N)n1)N=C(c1ccccc1)CO2", "growth": "-0.963% (active)"}
{"smiles": "O=C(Nc1nc2ccc(F)cc2s1)c1cccnc1Nc1ccc(Cl)cc1Cl", "growth": "26.5% (inactive)"}
{"smiles": "C#Cc1cc(C(=O)Nc2ccc(CN3CCN(C)CC3)c(C(F)(F)F)c2)ccc1C", "growth": "77.8% (inactive)"}
{"smiles": "Cn1c(COC(=O)NCCc2ccccn2)nc2c(N3CCOCC3)nc(Cl)nc21", "growth": "-36.9% (active)"}
{"smiles": "COc1ccc(-c2c(N)n[nH]c2-c2cc(OC)c(OC)c(OC)c2)cc1", "growth": "15.3% (inactive)"}
{"smiles": "COc1ccc(-c2nn(-c3cccc(NC(=O)c4ccc5c(c4)OCCO5)c3)cc2-c2ccncc2)cc1Cl", "growth": "-2.93% (active)"}
{"smiles": "O[C@H]1[C@H]2c3cc4c(cc3CN3CCC(=C[C@@H]1O)[C@H]23)OCO4", "growth": "5.02% (active)"}
{"smiles": "CSc1nnc(-c2sc3nnc(-c4ccccc4)c(-c4ccccc4)c3c2O)o1", "growth": "107% (inactive)"}
{"smiles": "CS(=O)(=O)Nc1cc(-c2ccc3ncnc(Nc4ccc5[nH]ncc5c4)c3c2)cnc1Cl", "growth": "55.5% (inactive)"}
{"smiles": "COc1cc2ccc(C(C)=O)cc2cc1OC", "growth": "133% (inactive)"}
{"smiles": "CC(c1cc(Cl)ccc1O)c1cc(Cl)ccc1O", "growth": "34.1% (inactive)"}
{"smiles": "COc1ccc(N=C2C(=Nc3ccc(OC)cc3)N(c3ccc(N(C)C)cc3)C(=S)N2c2ccc(OC)cc2)cc1", "growth": "24.6% (inactive)"}
{"smiles": "S=c1sc2c(Cl)nc(-c3cccnc3)nc2n1-c1ccccc1", "growth": "-52.5% (active)"}
{"smiles": "O=C(Nc1cccc(Cn2c(=O)[nH]c3ccc(Oc4ncccn4)cc3c2=O)c1)c1cccc(F)c1", "growth": "89.9% (inactive)"}
{"smiles": "COc1ccc2c(CCCC(c3ccccc3)c3ccccc3)c3[n+](cc2c1OC)CCc1cc2c(cc1-3)OCO2", "growth": "-30.9% (active)"}
{"smiles": "N#Cc1ccc(-c2csc(Nc3ccc4nc5n(c(=O)c4c3)CCC5)n2)cc1", "growth": "103% (inactive)"}
{"smiles": "COc1ccc(Cc2cnc(N)nc2N)cc1OC", "growth": "95.2% (inactive)"}
{"smiles": "CCCCCC(=O)O[C@]1(C(C)=O)CCC2C3CCC4=CC(=O)CC[C@]4(C)C3CC[C@@]21C", "note": "(stereo not given in full)", "growth": "-43.2% (active)"}
{"smiles": "Cc1cc(C)c(O)c(CNCCCNCc2cc(C)cc(C)c2O)c1", "growth": "48.6% (inactive)"}
{"smiles": "COc1ccc2cc(-c3nc4ccccc4[nH]3)c(=O)oc2c1", "growth": "81.2% (inactive)"}
{"smiles": "COC(=O)[C@]12CC[C@@H](C)[C@H](C)[C@@H]1C1=CC[C@@H]3[C@@]4(C)CC(=O)[C@H](O)[C@@]5(C)COC(=C45)C[C@@]3(C)[C@]1(C)CC2", "growth": "-37.5% (active)"}
{"smiles": "O=C1c2ccc3c4c(ccc(c24)C(=O)N1CCCNCc1ccccc1F)C(=O)N(CCCNCc1ccccc1F)C3=O", "growth": "-59% (active)"}
{"smiles": "S=C(Sc1ccc(Cl)cc1)Sc1ccc(Cl)cc1", "growth": "-63.7% (active)"}
